# Laboratory results reported in paper PMC7862700, “An all-to-all approach to the identification of sequence-specific readers for epigenetic DNA modifications on cytosine”.
# Columns and labels:
# Assay in all cases: DAPPL (digital affinity profiling via proximity ligation, sequencing); 10 mM Tris-HCl pH 7.5, 50 mM NaCl, 1 mM DTT, 4% glycerol, room temperature, 30 min; GST-TFs on glutathione beads, 16-mer random dsDNA library, 0.1% formaldehyde crosslink after washing; high values mean tight binding
# FLI1 = target: T1, FLI1 (Homo sapiens, UniProt Q01543 1-452); conditions: protein: recombinant; tags: N-terminal GST; dsDNA, one strand shown
# T1 sequence: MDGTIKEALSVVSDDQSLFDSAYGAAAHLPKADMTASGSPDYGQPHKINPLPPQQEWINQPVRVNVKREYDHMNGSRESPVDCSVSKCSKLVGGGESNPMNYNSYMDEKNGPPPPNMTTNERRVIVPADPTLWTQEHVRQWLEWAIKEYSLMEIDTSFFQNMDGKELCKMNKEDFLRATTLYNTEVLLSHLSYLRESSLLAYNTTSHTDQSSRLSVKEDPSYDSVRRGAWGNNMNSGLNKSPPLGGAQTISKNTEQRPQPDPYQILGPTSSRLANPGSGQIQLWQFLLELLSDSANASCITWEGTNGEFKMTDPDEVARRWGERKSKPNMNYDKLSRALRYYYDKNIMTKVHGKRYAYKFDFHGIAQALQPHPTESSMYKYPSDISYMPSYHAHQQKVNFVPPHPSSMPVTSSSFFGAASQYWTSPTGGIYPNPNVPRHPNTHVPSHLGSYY
# Outline: (§1)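 Sequencing on an Illumina NextSeq500 followed washing, crosslinking with 0.1% formaldehyde, proximity ligation (BsaI/T4 ligase, 1 h, 37 °C) and PCR amplification of pools that had been incubated for 30 min at room temperature with 200 nmole of a random double-stranded 16-mer DNA library in Tris/NaCl/DTT/glycerol buffer. Each pool held DNA-barcoded human transcription factors, expressed in yeast as GST fusions and captured on glutathione beads, plus a tag-only sample. Binding signal is a hexamer's read frequency for a factor divided by its frequency in the tag-only sample.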
# ELK1 = target: T2, ELK1 (Homo sapiens, UniProt P19419 1-428); conditions: protein: recombinant; tags: N-terminal GST; dsDNA, one strand shown
# T2 sequence: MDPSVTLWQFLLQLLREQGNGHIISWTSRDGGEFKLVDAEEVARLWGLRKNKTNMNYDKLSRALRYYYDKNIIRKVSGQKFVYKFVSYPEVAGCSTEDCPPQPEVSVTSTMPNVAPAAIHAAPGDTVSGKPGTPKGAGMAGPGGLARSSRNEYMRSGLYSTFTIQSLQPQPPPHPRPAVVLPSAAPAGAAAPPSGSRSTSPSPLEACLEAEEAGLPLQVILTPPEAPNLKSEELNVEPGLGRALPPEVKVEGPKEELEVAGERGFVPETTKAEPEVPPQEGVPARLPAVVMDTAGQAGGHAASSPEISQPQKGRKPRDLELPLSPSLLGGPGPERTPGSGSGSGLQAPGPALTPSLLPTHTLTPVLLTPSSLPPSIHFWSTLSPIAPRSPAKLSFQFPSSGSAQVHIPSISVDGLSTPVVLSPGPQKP
# Outline: as §1
# GABPA = target: T3, GABPA (Homo sapiens, UniProt Q06546 1-454); conditions: protein: recombinant; tags: N-terminal GST; dsDNA, one strand shown
# T3 sequence: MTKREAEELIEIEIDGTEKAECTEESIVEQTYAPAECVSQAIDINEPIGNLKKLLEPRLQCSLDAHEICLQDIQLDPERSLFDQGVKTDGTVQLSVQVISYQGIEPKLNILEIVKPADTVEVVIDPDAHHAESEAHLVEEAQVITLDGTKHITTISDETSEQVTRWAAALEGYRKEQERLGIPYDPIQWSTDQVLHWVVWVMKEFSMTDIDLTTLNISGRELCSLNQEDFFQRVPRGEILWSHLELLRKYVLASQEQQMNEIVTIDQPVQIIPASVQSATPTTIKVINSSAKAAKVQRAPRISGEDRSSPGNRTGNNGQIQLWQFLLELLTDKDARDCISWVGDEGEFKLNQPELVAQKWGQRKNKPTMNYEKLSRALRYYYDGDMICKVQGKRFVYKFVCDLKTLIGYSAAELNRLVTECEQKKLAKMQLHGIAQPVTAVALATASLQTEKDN
# Outline: as §1
# ERG = target: T4, ERG (Homo sapiens, UniProt P11308 1-479); conditions: protein: recombinant; tags: N-terminal GST; dsDNA, one strand shown
# T4 sequence: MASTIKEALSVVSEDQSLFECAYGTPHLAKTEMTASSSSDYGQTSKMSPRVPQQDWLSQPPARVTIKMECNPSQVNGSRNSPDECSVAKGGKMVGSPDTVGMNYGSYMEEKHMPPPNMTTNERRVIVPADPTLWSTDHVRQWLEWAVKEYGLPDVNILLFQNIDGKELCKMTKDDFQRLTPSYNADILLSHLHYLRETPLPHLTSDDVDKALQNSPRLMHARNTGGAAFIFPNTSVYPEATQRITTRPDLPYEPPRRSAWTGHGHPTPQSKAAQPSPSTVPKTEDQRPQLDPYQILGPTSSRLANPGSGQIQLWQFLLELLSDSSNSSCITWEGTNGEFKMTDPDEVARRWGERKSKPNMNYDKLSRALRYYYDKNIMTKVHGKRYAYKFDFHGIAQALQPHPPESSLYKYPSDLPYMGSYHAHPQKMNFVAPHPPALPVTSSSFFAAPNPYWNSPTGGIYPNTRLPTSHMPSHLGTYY
# Outline: as §1
# ELF1 = ELF1 (Homo sapiens, UniProt P32519 1-619); conditions: protein: recombinant; tags: N-terminal GST; dsDNA, one strand shown
# ELF1, sequence (P32519 whole entry): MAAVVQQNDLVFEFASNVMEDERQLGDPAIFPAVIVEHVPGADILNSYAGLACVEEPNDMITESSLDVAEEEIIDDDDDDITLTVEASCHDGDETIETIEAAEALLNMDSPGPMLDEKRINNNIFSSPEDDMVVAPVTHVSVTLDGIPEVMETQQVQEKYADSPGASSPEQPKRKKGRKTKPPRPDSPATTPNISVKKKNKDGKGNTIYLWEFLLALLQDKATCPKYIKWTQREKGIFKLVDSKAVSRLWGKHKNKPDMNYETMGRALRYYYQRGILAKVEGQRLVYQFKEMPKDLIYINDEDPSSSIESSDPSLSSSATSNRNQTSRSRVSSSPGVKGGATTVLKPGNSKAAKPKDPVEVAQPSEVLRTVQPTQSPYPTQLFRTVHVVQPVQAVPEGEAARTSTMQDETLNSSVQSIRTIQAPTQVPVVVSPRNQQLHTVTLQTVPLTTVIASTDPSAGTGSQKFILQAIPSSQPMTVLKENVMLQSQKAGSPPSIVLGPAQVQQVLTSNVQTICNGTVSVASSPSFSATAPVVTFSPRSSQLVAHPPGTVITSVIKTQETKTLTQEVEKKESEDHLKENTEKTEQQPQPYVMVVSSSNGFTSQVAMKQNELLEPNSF
# Outline: as §1
# EHF = target: T5, EHF (Homo sapiens, UniProt Q9NZC4 1-300); conditions: protein: recombinant; tags: N-terminal GST; dsDNA, one strand shown
# T5 sequence: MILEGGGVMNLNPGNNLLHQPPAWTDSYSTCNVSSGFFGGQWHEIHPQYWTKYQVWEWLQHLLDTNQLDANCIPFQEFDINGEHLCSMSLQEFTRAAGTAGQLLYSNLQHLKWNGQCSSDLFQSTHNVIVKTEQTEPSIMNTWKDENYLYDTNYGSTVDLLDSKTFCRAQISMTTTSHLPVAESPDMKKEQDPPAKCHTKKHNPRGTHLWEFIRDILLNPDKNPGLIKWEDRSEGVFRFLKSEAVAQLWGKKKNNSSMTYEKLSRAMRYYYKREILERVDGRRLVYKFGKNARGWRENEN
# Outline: as §1
# SPI1 = SPI1 (Homo sapiens, UniProt P17947 1-270); conditions: protein: recombinant; tags: N-terminal GST; dsDNA, one strand shown
# Outline: as §1
# SPIB = SPIB (Homo sapiens, UniProt Q01892 1-262); conditions: protein: recombinant; tags: N-terminal GST; dsDNA, one strand shown
# SPIB, sequence (Q01892 whole entry): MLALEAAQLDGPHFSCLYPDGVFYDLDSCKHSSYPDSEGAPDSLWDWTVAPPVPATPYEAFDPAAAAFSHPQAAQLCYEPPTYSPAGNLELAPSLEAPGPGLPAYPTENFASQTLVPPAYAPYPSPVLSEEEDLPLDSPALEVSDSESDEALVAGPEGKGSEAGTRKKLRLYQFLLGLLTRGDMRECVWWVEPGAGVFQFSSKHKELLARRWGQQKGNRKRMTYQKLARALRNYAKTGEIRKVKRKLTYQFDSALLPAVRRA
# Outline: as §1
# ELK3 = target: T6, ELK3 (Homo sapiens, UniProt P41970 1-407); conditions: protein: recombinant; tags: N-terminal GST; dsDNA, one strand shown
# T6 sequence: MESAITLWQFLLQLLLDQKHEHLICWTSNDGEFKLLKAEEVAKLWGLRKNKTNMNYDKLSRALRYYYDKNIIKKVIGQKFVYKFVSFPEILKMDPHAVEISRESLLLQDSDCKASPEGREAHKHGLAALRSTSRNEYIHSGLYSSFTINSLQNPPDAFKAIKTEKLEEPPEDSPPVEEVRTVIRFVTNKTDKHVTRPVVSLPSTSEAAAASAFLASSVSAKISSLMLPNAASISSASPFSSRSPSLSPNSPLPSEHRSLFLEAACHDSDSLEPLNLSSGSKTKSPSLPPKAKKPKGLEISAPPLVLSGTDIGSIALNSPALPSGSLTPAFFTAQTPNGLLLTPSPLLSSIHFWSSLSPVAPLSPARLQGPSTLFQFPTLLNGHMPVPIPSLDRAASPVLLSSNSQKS
# Outline: as §1
# FEV = target: T7, FEV (Homo sapiens, UniProt Q99581 1-238); conditions: protein: recombinant; tags: N-terminal GST; dsDNA, one strand shown
# T7 sequence: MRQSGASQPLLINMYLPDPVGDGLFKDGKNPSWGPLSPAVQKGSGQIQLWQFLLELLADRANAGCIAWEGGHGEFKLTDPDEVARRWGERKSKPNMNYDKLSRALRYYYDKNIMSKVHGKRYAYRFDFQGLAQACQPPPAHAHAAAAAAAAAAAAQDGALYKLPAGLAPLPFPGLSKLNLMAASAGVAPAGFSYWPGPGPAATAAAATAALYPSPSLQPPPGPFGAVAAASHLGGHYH
# Outline: as §1
# ETV5 = ETV5 (Homo sapiens, UniProt P41161 1-510); conditions: protein: recombinant; tags: N-terminal GST; dsDNA, one strand shown
# ETV5, sequence (P41161 whole entry): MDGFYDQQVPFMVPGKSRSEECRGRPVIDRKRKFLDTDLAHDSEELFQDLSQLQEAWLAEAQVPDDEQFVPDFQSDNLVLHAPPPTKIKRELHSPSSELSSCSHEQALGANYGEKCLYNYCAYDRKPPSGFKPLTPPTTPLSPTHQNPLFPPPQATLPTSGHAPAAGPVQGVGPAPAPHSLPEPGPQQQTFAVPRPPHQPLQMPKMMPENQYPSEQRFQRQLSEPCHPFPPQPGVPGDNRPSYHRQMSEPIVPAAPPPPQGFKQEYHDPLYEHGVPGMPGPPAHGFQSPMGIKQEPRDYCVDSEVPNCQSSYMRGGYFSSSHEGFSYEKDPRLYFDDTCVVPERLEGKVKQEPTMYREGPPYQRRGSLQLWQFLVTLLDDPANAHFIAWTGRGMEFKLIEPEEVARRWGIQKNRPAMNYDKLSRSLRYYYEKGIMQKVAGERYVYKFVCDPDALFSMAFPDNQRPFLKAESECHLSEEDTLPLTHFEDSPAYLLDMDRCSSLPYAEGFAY
# Outline: as §1
# HSF1 = HSF1 (Homo sapiens, UniProt Q00613 1-529); conditions: protein: recombinant; tags: N-terminal GST; chain copies: 3; dsDNA, one strand shown
# HSF1, sequence (Q00613 whole entry): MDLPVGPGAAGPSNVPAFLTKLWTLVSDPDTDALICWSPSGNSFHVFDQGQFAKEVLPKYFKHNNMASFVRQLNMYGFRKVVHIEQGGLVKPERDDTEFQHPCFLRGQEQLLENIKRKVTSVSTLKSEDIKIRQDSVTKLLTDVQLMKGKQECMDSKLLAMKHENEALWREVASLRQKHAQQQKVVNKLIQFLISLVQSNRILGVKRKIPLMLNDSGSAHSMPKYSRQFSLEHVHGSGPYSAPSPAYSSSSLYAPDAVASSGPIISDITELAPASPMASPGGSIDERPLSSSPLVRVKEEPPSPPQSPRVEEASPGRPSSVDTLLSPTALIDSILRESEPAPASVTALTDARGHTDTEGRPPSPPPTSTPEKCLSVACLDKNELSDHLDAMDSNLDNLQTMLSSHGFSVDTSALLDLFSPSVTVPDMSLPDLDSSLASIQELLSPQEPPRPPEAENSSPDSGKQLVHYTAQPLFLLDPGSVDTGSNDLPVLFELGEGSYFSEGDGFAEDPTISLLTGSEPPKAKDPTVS
# Outline: as §1
# SPIC = target: T8, SPIC (Homo sapiens, UniProt Q8N5J4 1-248); conditions: protein: recombinant; tags: N-terminal GST; dsDNA, one strand shown
# T8 sequence: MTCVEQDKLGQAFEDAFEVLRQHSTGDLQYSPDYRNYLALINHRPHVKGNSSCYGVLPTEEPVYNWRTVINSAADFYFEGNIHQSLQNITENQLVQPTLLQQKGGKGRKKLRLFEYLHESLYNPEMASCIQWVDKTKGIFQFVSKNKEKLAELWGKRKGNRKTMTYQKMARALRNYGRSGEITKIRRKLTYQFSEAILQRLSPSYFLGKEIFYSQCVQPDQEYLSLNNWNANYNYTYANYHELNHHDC
# Outline: as §1
# ELF4 = ELF4 (Homo sapiens, UniProt Q99607 1-663); conditions: protein: recombinant; tags: N-terminal GST; dsDNA, one strand shown
# ELF4, sequence (Q99607 whole entry): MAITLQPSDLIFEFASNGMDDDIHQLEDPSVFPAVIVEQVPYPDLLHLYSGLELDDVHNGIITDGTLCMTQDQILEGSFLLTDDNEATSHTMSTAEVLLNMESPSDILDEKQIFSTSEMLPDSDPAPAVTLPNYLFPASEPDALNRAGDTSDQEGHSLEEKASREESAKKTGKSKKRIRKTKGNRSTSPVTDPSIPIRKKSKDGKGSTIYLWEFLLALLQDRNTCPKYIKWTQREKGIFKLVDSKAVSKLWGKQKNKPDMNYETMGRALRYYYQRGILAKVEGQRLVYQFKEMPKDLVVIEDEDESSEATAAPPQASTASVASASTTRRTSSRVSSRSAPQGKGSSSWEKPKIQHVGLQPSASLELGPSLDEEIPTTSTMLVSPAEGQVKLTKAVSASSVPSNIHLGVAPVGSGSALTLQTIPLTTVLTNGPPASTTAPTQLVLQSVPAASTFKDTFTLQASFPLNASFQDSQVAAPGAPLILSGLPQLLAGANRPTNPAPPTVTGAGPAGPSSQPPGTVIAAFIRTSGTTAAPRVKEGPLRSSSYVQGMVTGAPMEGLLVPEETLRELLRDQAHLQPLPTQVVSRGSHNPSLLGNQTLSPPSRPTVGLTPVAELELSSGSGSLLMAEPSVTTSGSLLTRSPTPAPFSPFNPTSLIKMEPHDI
# Outline: as §1
# ELK4 = target: T9, ELK4 (Homo sapiens, UniProt P28324-2 1-405); conditions: protein: recombinant; tags: N-terminal GST; dsDNA, one strand shown
# T9 sequence: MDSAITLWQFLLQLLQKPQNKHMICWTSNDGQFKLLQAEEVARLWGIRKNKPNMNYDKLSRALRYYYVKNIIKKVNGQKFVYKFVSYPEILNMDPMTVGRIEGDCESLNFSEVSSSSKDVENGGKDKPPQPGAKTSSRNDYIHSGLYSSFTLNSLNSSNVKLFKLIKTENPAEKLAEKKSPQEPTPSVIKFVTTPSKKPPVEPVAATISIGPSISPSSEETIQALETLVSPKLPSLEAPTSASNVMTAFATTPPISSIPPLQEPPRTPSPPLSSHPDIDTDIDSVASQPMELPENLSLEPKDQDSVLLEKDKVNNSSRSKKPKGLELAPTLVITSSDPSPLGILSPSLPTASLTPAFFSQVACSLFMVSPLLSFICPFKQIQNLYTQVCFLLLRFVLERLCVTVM
# Outline: as §1
# ETV2 = target: T10, ETV2 (Homo sapiens, UniProt O00321 1-342); conditions: protein: recombinant; tags: N-terminal GST; dsDNA, one strand shown
# T10 sequence: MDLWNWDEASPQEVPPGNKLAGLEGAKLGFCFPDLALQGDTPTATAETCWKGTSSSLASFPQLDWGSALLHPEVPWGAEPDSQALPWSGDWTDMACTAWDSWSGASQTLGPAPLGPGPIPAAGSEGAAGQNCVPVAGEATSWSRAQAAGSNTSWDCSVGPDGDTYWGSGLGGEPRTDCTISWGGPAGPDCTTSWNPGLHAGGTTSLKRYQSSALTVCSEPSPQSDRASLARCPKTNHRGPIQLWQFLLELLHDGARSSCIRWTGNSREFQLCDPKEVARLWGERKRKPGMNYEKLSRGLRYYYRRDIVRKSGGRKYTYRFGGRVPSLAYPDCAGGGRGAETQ
# Outline: as §1
# ELF3 = target: T11, ELF3 (Homo sapiens, UniProt P78545 1-371); conditions: protein: recombinant; tags: N-terminal GST; dsDNA, one strand shown
# T11 sequence: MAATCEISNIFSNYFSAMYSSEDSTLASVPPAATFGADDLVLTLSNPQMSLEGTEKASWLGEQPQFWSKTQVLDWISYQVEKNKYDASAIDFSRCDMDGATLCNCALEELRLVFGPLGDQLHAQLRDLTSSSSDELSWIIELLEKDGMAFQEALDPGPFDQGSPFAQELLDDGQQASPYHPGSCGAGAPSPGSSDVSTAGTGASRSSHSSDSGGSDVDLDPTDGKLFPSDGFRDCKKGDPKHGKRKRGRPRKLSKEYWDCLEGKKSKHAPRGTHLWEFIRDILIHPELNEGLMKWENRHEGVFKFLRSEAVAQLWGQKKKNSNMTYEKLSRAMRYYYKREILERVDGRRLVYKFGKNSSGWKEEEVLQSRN
# Outline: as §1
# CRX = CRX (Homo sapiens, UniProt O43186 1-299); conditions: protein: recombinant; tags: N-terminal GST; dsDNA, one strand shown
# CRX, sequence (O43186 whole entry): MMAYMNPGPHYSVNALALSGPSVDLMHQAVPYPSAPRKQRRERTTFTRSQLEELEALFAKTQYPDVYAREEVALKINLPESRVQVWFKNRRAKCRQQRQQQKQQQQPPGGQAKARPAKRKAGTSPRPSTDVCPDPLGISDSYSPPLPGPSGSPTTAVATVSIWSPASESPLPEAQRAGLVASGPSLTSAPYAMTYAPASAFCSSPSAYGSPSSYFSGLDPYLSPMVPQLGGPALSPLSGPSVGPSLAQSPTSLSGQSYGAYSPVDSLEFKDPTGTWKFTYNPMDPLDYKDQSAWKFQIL
# Outline: as §1
# ETV1 = ETV1 (Homo sapiens, UniProt P50549 1-477); conditions: protein: recombinant; tags: N-terminal GST; dsDNA, one strand shown
# ETV1, sequence (P50549 whole entry): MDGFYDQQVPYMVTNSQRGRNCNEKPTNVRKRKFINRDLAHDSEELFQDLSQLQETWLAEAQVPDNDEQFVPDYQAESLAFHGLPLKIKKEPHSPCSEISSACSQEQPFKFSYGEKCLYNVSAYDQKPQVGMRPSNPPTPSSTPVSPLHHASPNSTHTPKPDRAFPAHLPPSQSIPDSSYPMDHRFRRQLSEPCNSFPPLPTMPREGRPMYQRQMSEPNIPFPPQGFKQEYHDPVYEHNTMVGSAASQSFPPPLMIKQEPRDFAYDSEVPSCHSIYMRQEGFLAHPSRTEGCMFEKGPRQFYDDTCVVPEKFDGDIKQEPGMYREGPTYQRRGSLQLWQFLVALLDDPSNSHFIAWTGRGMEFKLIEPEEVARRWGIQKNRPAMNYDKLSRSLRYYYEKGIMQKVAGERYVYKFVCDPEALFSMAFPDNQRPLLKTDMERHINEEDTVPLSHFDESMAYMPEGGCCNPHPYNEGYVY
# Outline: as §1
sequence,measurement,setting,value
TGCGCT,binding signal,FLI1,"1.27 fold enrichment (6-mer frequency, TF over GST control)"
same,binding signal,ELK1,"1.3 fold enrichment (6-mer frequency, TF over GST control)"
same,binding signal,GABPA,"1.13 fold enrichment (6-mer frequency, TF over GST control)"
same,binding signal,ERG,"1.25 fold enrichment (6-mer frequency, TF over GST control)"
same,binding signal,ELF1,"1.19 fold enrichment (6-mer frequency, TF over GST control)"
same,binding signal,EHF,"1.25 fold enrichment (6-mer frequency, TF over GST control)"
same,binding signal,SPI1,"1.11 fold enrichment (6-mer frequency, TF over GST control)"
same,binding signal,SPIB,"1.31 fold enrichment (6-mer frequency, TF over GST control)"
same,binding signal,ELK3,"1.25 fold enrichment (6-mer frequency, TF over GST control)"
same,binding signal,FEV,"1.25 fold enrichment (6-mer frequency, TF over GST control)"
same,binding signal,ETV5,"1.28 fold enrichment (6-mer frequency, TF over GST control)"
same,binding signal,HSF1,"1.07 fold enrichment (6-mer frequency, TF over GST control)"
same,binding signal,SPIC,"1.24 fold enrichment (6-mer frequency, TF over GST control)"
same,binding signal,ELF4,"1.19 fold enrichment (6-mer frequency, TF over GST control)"
same,binding signal,ELK4,"1.46 fold enrichment (6-mer frequency, TF over GST control)"
same,binding signal,ETV2,"1.35 fold enrichment (6-mer frequency, TF over GST control)"
same,binding signal,ELF3,"1.04 fold enrichment (6-mer frequency, TF over GST control)"
same,binding signal,CRX,"1.2 fold enrichment (6-mer frequency, TF over GST control)"
same,binding signal,ETV1,"1.17 fold enrichment (6-mer frequency, TF over GST control)"
